The nature of assay [1]: qHTS assay for small molecule agonists of the p53 signaling pathway (AID 651631; calls by dose curve; note: nearly all actives have a fitted effect of over 15% in size; note: potency is the fitted concentration of half-maximal effect). The gist of the method:
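HCT-116 cells carrying a stable p53 response element–beta-lactamase reporter were plated, rested 5 h at 37 °C, then exposed to compound in DMSO for 16 h at 37 °C; reporter activity was read as FRET substrate fluorescence after 2 h at room temperature.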
In general terms: Quantitative high-throughput screening tests each substance at several concentrations.

Assay [2] in a line: qHTS assay for small molecules that induce genotoxicity in human embryonic kidney cells expressing luciferase-tagged ATAD5 (AID 651632). Note: nearly all actives have a fitted effect of over 15% in size. The gist of the method: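 Reporter cells (HEK293T) express luciferase-tagged ATAD5, a protein that accumulates after DNA damage. Treat 16 hr at 37C/5% CO2, add Amplite, wait 30 min at RT, and read luminescence.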
Assay [3] can be described thus: qHTS assay for small molecules that induce genotoxicity in human embryonic kidney cells expressing luciferase-tagged ATAD5 - cell viability (AID 651634; calls by dose curve; note: nearly all actives have a fitted effect of over 25% in size; note: potency is the fitted concentration of half-maximal effect). In a few lines: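 Seeding of 2,000 HEK293T ATAD5-luciferase cells per well preceded pin-tool compound transfer. Plates sat 15.5 hr at 37C under 5% CO2, then fluorescence was read after 30 min with CellTiter-Fluor.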

Assay [4] is described as follows: qHTS assay for small molecule disruptors of the mitochondrial membrane potential - cell viability (AID 720634; calls by dose curve;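 note: human HepG2 liver cancer cells; series mostly up to about 83 µM; nearly all actives have a fitted effect of over 20% in size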). In a few lines: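 Measuring cytotoxicity alongside mitochondrial potential, the screen quantified ATP by luminescence in HepG2 cells after 1 hr compound incubation and a 30 min room-temperature CellTiter-Glo step.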
Assay [5] can be described thus: qHTS assay to test for compound auto fluorescence at 590 nm (red) in HepG2 cells (AID 720674). In a few lines:
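Compound auto-fluorescence is scored relative to Rose Bengal sodium, measured at 540/590 nm in live HepG2 cultures after 1 hr compound contact (37 C, 5% CO2).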

A short description of assay [6]: qHTS assay to test for compound auto fluorescence at 535 nm (green) in HepG2 cells (AID 720675).
Assay [7] in a line: qHTS assay to test for compound auto fluorescence at 460 nm (blue) in HEK293 cells (AID 720678). The gist of the method: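 Cells were seeded and left to adhere for 4-5 hr at 37C. Compounds were then pin-transferred. After an overnight incubation at 37C under 5% CO2, intrinsic fluorescence at 405/460 nm was measured and referenced to triamterene.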
A short description of assay [8]: qHTS assay to test for compound auto fluorescence at 590 nm (red) in HEK293 cells (AID 720679). The gist of the method:
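Each well held 2,000 HEK293 cells in medium containing 10% dialyzed FBS. Following 4-5 hr attachment at 37C, 23 nL test compound or DMSO was added; plates sat overnight, and red fluorescence (540/590nm) was recorded.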

Assay [9] can be described thus: qHTS assay for small molecule disruptors of the mitochondrial membrane potential (AID 720635). Note: potency is the fitted concentration of half-maximal effect. The gist of the method: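 HepG2 cells (2,000/well) attached overnight at 37C, then took compound for 1 hr at 37C, 5% CO2. Mito-MPS dye was added for 30 min; fluorescence was read at 490/535 nm (monomers) and 540/590 nm (aggregates).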
The nature of assay [10]: qHTS assay for small molecule agonists of the p53 signaling pathway - cell viability (AID 651633; calls by dose curve; note: nearly all actives have a fitted effect of over 30% in size; note: potency is the fitted concentration of half-maximal effect). The gist of the method:
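p53RE-bla cells, seeded at 4,000 per well and rested 5 h at 37 C/5% CO2, received compounds in DMSO for 16 h at 37 C. CellTiter-Glo was then added, and luminescence was read after 30 min at room temperature to gauge cytotoxicity.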

Values without a mark were called inactive. Results filed as inconclusive are left out. Activity calls are given as the source filed them. Unless noted, calls come from the whole dose curve; as a rule, active = well fitted curve in the direction sought with a large enough effect in the repeat runs; inconclusive = weak or mixed curves; inactive = no such curve, though single readings can be large; an effect the other way counts as inactive or inconclusive.

Take `CNCc1ccc(NC(=O)c2c[nH]c3c2C(=O)CCC3)cc1`: the Potency entry in assay [1], in [2], in assay [3] and in assay [7] was “inactive” each time. Further, the call in [4], in assay [5], in assay [6] and in assay [8] was inactive.
On to `CCO[Si](C)(CCCOCC1CO1)OCC` (stereo not drawn), for which the Potency entry in assay [1], in [2], in [3], in [9] and in assay [7] was “inactive” each time. In addition, the outcome in assay [4], in [5] and in [8] was inactive.
Turning to `COC(CC(C)CCCC(C)(C)O)OC` (stereo not drawn), the Potency result in [1], in assay [2], in assay [3], in assay [9] and in assay [7] was “inactive” in each case. The molecule was classed as inactive in [4], in [5], in assay [6] and in [8].
As for `FC(F)(F)C(F)(F)C(F)(F)C(F)(F)CCI`, the Potency entry in assay [1], in [10], in assay [3], in assay [9] and in [7] was “inactive” each time. Also, the molecule was called inactive in [4], in assay [5], in assay [6] and in [8].
As to `CC1=C2[C@@H]([C@H](C)CC[C@H]2/C=C(\C)C(=O)O)[C@H](O)C1`, the Potency result in [1], in assay [2], in assay [3] and in [9] was “inactive” each time. The call in assay [4], in assay [5], in assay [6] and in [8] was inactive.
`COC(=O)c1sccc1S(N)(=O)=O`: the Potency result in [1], in [2], in assay [3], in assay [9] and in [7] was “inactive” throughout. The molecule was called inactive in assay [4], in assay [5], in [6] and in [8].
Turning to `Cc1cn([C@H]2C[C@H](F)[C@@H](CO)O2)c(=O)[nH]c1=O`, the Potency entry in assay [1], in assay [2], in assay [3], in assay [9] and in [7] was “inactive” throughout. Moreover, the molecule was called inactive in [4], in assay [5], in assay [6] and in [8].
As to `SCCc1cnccn1`, the Potency in assay [1] is 61.1 µM (active). Moreover, the Potency result in assay [10], in assay [3], in assay [9] and in assay [7] was “inactive” in each case. Moreover, the molecule was classed as inactive in assay [4], in [5], in [6] and in assay [8].
As for `CCN(CC)c1ccc(C(=C2C=CC(=[N+](CC)CC)C=C2)c2ccc(S(=O)(=O)O)cc2S(=O)(=O)[O-])cc1`, the Potency result in assay [1], in assay [2] and in assay [7] was “inactive” in each case. Further, the Potency in [10] and in [3] was 27.3 µM (active) in each case. In addition, the result in assay [5] and in assay [8] was inactive.
Consider `C=CC(=O)NC(C)C`, for which the Potency entry in [1], in assay [10], in [3], in assay [9] and in assay [7] was “inactive” each time. Also, the outcome in assay [4], in [5], in [6] and in [8] was inactive.
In the case of `CCCC(=O)OC(=O)CCC`, the Potency result in [1], in assay [2], in [3], in assay [9] and in assay [7] was “inactive” each time. The molecule was classed as inactive in assay [4], in assay [5], in [6] and in assay [8].
In the case of `O=[N+]([O-])C1(Br)COCOC1`, the Potency entry in assay [1], in assay [2], in [10] and in assay [7] was “inactive” throughout. The Potency in assay [9] was 48.6 µM (active). Besides, the outcome in assay [5], in assay [6] and in assay [8] was inactive.
Take `CS(=O)(=O)c1ccc([C@@H](C[C@H]2CCC(=O)C2)C(=O)Nc2cnccn2)cc1Cl`: the Potency result in assay [1], in assay [10], in assay [3], in assay [9] and in assay [7] was “inactive” each time. The outcome in assay [4], in [5], in [6] and in [8] was inactive.
Turning to `O=S(=O)(O)CO`, the Potency result in assay [1], in [2], in [10], in [3] and in assay [7] was “inactive” in each case. For the same molecule, the molecule was classed as inactive in assay [5] and in assay [8].
On to `Cc1c(C2(c3cc(Br)c(O)c(Br)c3C)OS(=O)(=O)c3ccccc32)cc(Br)c(O)c1Br`, for which the Potency result in assay [1], in assay [2] and in assay [7] was “inactive” in each case. For the same molecule, in [3], the Potency is 8.38 µM (active). Besides, the molecule was classed as inactive in assay [5], in assay [6] and in assay [8].
On to `O=c1[nH][nH]c(=O)c2cc([N+](=O)[O-])ccc12`, for which the Potency entry in assay [1], in [2], in assay [3] and in assay [7] was “inactive” throughout. For the same molecule, the outcome in assay [5], in assay [6] and in assay [8] was inactive.
Regarding `C[C@@H]1[C@H](O)[C@@H](C)/C=C/C=C\C=C\C=C\C=C\C=C\C=C\[C@H](O[C@@H]2O[C@H](C)[C@@H](O)[C@H](N)[C@@H]2O)C[C@@H]2O[C@](O)(C[C@@H](O)C[C@@H](O)[C@H](O)CC[C@@H](O)C[C@@H](O)CC(=O)O[C@H]1C)C[C@H](O)[C@H]2C(=O)O` (stereo in doubt), the Potency result in assay [1], in assay [2] and in assay [10] was “inactive” throughout. In addition, the molecule was classed as inactive in [4], in assay [5], in assay [6] and in assay [8].
Consider `CC(C)(C)S`, for which the Potency result in assay [1], in [2], in assay [3], in assay [9] and in assay [7] was “inactive” throughout. Moreover, the result in assay [4], in [5], in assay [6] and in assay [8] was inactive.

Source of the values: PubChem BioAssay (Tox21).
